Laboratory results reported in PubChem BioAssay (NCATS).
Inconclusive results are not listed. Active and inactive are the calls of the source. Calls follow the shape of the full dose curve.

The compounds below were run against Vitamin D3 receptor (Homo sapiens) (UniProt P11473) (assay: qHTS assay for small molecule agonists of vitamin D receptor signaling (AID 588543)). Settings: HEK293T VDR-UAS-bla, beta-lactamase ratio, 16 h; series mostly up to 76.8 µM.
Sequence of Vitamin D3 receptor (Homo sapiens) (P11473 whole entry, looked up): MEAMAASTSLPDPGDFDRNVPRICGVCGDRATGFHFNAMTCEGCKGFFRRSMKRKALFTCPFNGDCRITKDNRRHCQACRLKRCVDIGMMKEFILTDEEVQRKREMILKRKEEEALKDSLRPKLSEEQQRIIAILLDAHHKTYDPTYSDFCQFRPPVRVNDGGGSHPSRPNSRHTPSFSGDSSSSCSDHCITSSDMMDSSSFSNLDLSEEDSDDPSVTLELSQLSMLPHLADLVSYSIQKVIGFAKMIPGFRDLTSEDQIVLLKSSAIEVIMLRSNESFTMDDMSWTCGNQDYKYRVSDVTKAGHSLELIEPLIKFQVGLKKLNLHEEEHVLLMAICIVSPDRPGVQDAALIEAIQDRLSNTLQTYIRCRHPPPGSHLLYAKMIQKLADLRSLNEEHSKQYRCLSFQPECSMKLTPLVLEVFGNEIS
From the text: NIH Chemical Genomics Center [NCGC]
U.S. Environmental Protection Agency [EPA]
National Institutes of Environmental Health Sciences [NIEHS]
National Toxicology Program [NTP]
The Vitamin D receptor (VDR) is a member of nuclear hormone receptor superfamily and it plays a critical role in calcium homeostasis and bone metabolism. It plays a role in inducing cell differentiation, inhibiting cell growth and in thrombogenicity. So, VDR that mediates these effects represents a pharmacological target in prevention and treatment of hyperproliferative malignancies, such as cancer and psoriasis, cardiovascular, immunological, inflammatory and renal diseases etc.
NCGC Assay Protocol Summary
Using a beta-lactamase reporter-gene under control of Vitamin D receptor (VDR) response element, a cell-based assay [GeneBLAzer (VDR -UAS-bla assay developed by Invitrogen] was used to measure VDR ligands signaling. GeneBLAzer VDR -UAS-bla HEK293T cells were used with assay medium containing 2% charcoal-stripped FBS. The assay was performed in clear bottom black Greiner 1536-well plates. 1-alpha,25-Dihydroxy vitaminD3 was used as a positive control in the screen. Library compounds were measured for their ability to stimulate the reporter gene activity. Compounds were screened in a titration series in 1536-well format. The fluorescence intensity (405 nm excitation, 460/530 nm emission) was measured using an EnVision plate reader. Data was normalized relative to 1-alpha,25-Dihydroxy vitaminD3 control (50 nM, 100%) and DMSO only wells (basal, 0%). Concentration-response titration points for each compound were fitted to the Hill equation yielding concentrations of half-maximal stimulation (EC50) and maximal response (efficacy) values.
qHTS protocol for VDR beta-lactamase assay in agonist mode
[Step] [Parameter] [Value] [Description]
1. Reagent; 6 uL; 2000 cells/well
2. Incubation; 37 C for 5 hrs
4. Controls (1-alpha,25-Dihydroxy vitaminD3); 23 nL,
- Final concentrations of 50 nM and 15 nM in two columns
5. Incubation; 37 C for 16 hrs
6. Detection reagent; 1 uL of CCF4-dye
7. Incubation; RT for 2 hrs
8. Detection; Fluorescence; Envision plate reader
In the case of `Nc1cc(Cl)ccc1O`, the outcome is reported as “inactive”. With `Cc1cc(C)cc(OP(=O)(Oc2cc(C)cc(C)c2)Oc2cc(C)cc(C)c2)c1` the outcome was “inactive”. `Clc1ccc(C(Cl)(Cl)Cl)c(Cl)c1` was tested, and the outcome was “inactive”. In the case of `O=C(O)c1cc(Cl)ccc1Cl`, the outcome is reported as “inactive”. With `C=CCOCC1CO1` (stereo not given) the outcome was “inactive”. With `CC(C)[C@]12CC(=O)[C@H](C)[C@H]1C2` the outcome was “inactive”. `ClCC(Cl)Cl` was tested, and the outcome was “inactive”. In the case of `CCCC[N+](=O)[O-]`, the outcome is reported as “inactive”. For `O=[N+]([O-])c1cccc(O)c1`, the outcome was “inactive”. In the case of `Cc1cc(-c2ccc(N)c(C)c2)ccc1N`, the outcome is reported as “inactive”. With `CCN(CC)N=O` the outcome was “inactive”. `O=C(Cl)OCc1ccccc1` was tested, and the outcome was “inactive”. `CC(Cl)(Cl)Cl` was tested, and the outcome was “inactive”. With `C=CCc1cc(OC)c2c(c1)OCO2` the outcome was “inactive”. With `COc1c(C(C)(C)C)cc([N+](=O)[O-])c(C)c1[N+](=O)[O-]` the outcome was “inactive”. In the case of `CCC(Cl)[N+](=O)[O-]` (stereo not given), the outcome is reported as “inactive”. In the case of `O=[N+]([O-])c1ccc(Cl)cc1`, the outcome is reported as “inactive”. With `CC(C#N)CCC#N` (stereo not given) the outcome was “inactive”. For `Cc1ccc(N)cc1N`, the outcome was “inactive”. For `C=COC(C)=O`, the outcome was “inactive”. In the case of `O=C(O)c1cccc(Cl)c1`, the outcome is reported as “inactive”. `c1ccc2c(c1)CCNC2` was tested, and the outcome was “inactive”. `C=C(C)CCl` was tested, and the outcome was “inactive”. In the case of `S=C1NCCN1`, the outcome is reported as “inactive”. For `Cl/C=C/Cl`, the outcome was “inactive”. `CCCCC(CC)COC(=O)c1ccc(C(=O)OCC(CC)CCCC)c(C(=O)OCC(CC)CCCC)c1` (stereo not given) was tested, and the outcome was “inactive”. `CCCCOCC1CO1` (stereo not given) was tested, and the outcome was “inactive”. `CC(C)(C)C(O)(CCc1ccc(Cl)cc1)Cn1cncn1` (stereo not given) was tested, and the outcome was “inactive”. `Oc1cc(Cl)ccc1Cl` was tested, and the outcome was “inactive”. With `C=CC(=O)OCCO` the outcome was “inactive”. With `C1CC2OC2CC1C1CO1` (stereo not given) the outcome was “inactive”. With `O=C(Cl)c1ccccc1F` the outcome was “inactive”. For `CCSC(=O)N1CCCCCC1`, the outcome was “inactive”. `ClCc1ccccn1` was tested, and the outcome was “inactive”. In the case of `Nc1c(Br)cc([N+](=O)[O-])cc1[N+](=O)[O-]`, the outcome is reported as “inactive”. `Cl/C=C/CCl` was tested, and the outcome was “inactive”. In the case of `CCOP(=O)(OCC)OCC`, the outcome is reported as “inactive”. `[O-][Cl+]O` was tested, and the outcome was “inactive”. In the case of `c1ccc(OCC2CO2)cc1` (stereo not given), the outcome is reported as “inactive”. For `ClCCCCl`, the outcome was “inactive”.
